From PubChem BioAssay (Tox21)
Unmarked numbers belong to inactive results. Inconclusive results are not listed. Entries that show only a call come without a potency. Calls of active or inactive are those of the source. Unless noted, the call rests on the fitted dose curve; in most records, active means well fitted curve in the direction sought with a large enough effect in the repeat runs; inconclusive means weak or mixed curves; inactive means no such curve, though single readings can be large; an effect the other way counts as inactive or inconclusive.

Assays:
[1] = qHTS assay to identify small molecule antagonists of the estrogen related receptor (ERR) signaling pathway from Tox21 library - cell viability counter screen (AID 1224834); further: nearly all actives have a fitted effect of over 30% in size
How it was run: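 Cytotoxicity of test substances is gauged in the same ERR cells used for the antagonist screen, after 17.5 h of compound treatment at 37 C, by CellTiter-Fluor fluorescence measured after 30 min.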

[2] = target: Luciferin 4-monooxygenase (Photinus pyralis) (UniProt P08659); experiment: qHTS assay to identify small molecule inhibitors of firefly luciferase (AID 1224835); further: nearly all actives have a fitted effect of over 25% in size
Chain of Luciferin 4-monooxygenase (Photinus pyralis) (P08659 whole entry, looked up): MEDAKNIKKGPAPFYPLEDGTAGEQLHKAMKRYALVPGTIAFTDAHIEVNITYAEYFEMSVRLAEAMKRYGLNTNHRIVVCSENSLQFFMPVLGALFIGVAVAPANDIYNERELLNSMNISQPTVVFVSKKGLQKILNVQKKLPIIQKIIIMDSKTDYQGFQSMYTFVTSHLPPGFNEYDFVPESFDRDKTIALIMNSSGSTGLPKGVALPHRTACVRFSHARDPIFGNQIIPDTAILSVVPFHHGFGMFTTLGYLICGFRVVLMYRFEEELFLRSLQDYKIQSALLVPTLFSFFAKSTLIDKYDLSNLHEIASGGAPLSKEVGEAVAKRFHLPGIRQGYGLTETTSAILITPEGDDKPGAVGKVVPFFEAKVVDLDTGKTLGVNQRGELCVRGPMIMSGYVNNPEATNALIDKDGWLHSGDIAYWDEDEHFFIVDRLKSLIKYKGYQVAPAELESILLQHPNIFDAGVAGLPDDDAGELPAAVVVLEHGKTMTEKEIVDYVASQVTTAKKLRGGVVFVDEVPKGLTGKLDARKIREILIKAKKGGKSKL
How it was run: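 Biochemical qHTS: compounds run as interplate titrations against purified firefly enzyme, with D-luciferin and ATP each at its KM concentration. Light output recorded by CCD imaging.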

[3] = qHTS assay to identify small molecule agonists of the constitutive androstane receptor (CAR) signaling pathway - cell viability counter screen (AID 1224836); further: nearly all actives have a fitted effect of over 45% in size
How it was run: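 Fluorescence from CellTiter-Fluor indicates live cells after 23 h exposure. The human hepatoma line expresses hCAR and a CYP2B6-2.2kb reporter. Incubation medium contains 0.75 uM PK11195 (final).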

[4] = qHTS assay to identify small molecule antagonists of the estrogen related receptor signaling pathway with the pleiotropic PPARgamma coactivator (PGC) from Tox21 10K library (AID 1224841; call rule not given here; further: actives are mostly falling curves and most rising ones were filed inactive; nearly all actives have a fitted effect of over 50% in size; further: potency means the concentration at half of the fitted maximal effect)
How it was run: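 Antagonism in this quantitative HTS is taken from loss of luciferase signal in PGC/ERR cells. Cells (2,000/well) are treated with compounds in DMSO after a 6 h settling period and read by One-Glo luminescence after 18 h.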

[5] = qHTS assay to identify small molecule agonists of the estrogen related receptor signaling pathway with the pleiotropic PPARgamma coactivator (PGC) from Tox21 10K library (AID 1224842); further: nearly all actives have a fitted effect of over 15% in size
How it was run: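 PGC/ERR reporter cell line, 2,000 cells per well, incubated 6 h at 37 C before 23 nL compound in DMSO was added. After 18 h at 37 C, One-Glo luminescence read following 30 min at room temperature.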

[6] = qHTS assay to identify small molecule agonists of the hypoxia (HIF-1) signaling pathway - cell viability counter screen (AID 1224844; calls by dose curve; further: nearly all actives have a fitted effect of over 50% in size)
How it was run: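 Tox21 10K compounds were added to HRE-bla ME-180 cells (0.5% dialyzed FBS) and incubated 17 hrs at 37C; ATP-based CellTiter-Glo luminescence then reported cell viability in the same wells.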

[7] = qHTS assay to identify small molecule agonists of H2AX (AID 1224845; active means well fitted activation curve with a large enough effect in the signal ratio in the repeat runs, not every such curve was filed as active; the % refers to the signal ratio)
How it was run: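 Wild-type CHO-K1 cells, plated overnight, exposed 3hr at 37C to 15 concentrations (0.76% DMSO final). Lysed, then HTRF anti-pH2AX (S139) cryptate and anti-H2AX-d2 antibodies, 24 hr room temperature; 665/620 nm emission read.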

[8] = qHTS assay to identify small molecule agonists of the hypoxia (HIF-1) signaling pathway (AID 1224846; active means well fitted activation curve with a large enough effect in the signal ratio in the repeat runs, not every such curve was filed as active; the % refers to the signal ratio)
How it was run: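 Steps: seed ME-180 HRE-bla cells (2,000/well, 0.5% dialyzed FBS); incubate 5 hrs at 37C; pin-transfer compounds or DMSO; incubate 17 hrs; add LiveBLAzer B/G substrate CCF4-AM; measure reporter activation by FRET.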

[9] = qHTS assay to identify small molecule agonists of H2AX - cell viability counter screen (AID 1224847; calls by dose curve; further: top concentration of the series differs between compounds; nearly all actives have a fitted effect of over 30% in size)
How it was run: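 Viability of CHO-K1 (wild type) cells after 3 hr compound exposure was measured by CellTiter-Glo luminescence.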

[10] = qHTS assay to identify small molecule antagonists of the estrogen related receptor (ERR) signaling pathway from Tox21 library (AID 1224848); further: nearly all actives have a fitted effect of over 50% in size; further: potency means the concentration at half of the fitted maximal effect
How it was run: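 Luminescent reporter read-out (ONE-Glo) from NTP's ERR cell line after 18 h treatment at 37 C with DMSO-dissolved Tox21 compounds; cells pre-plated 6 h beforehand at 2,000 per well.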

[11] = qHTS assay to identify small molecule agonists of the estrogen related receptor (ERR) signaling pathway from Tox21 library (AID 1224849; calls by dose curve; further: nearly all actives have a fitted effect of over 15% in size); details: ERR reporter cell line, ONE-Glo luciferase, 18 h; at 92.4 µM (top of the series) unless noted
How it was run: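 Agonist signal is luciferase luminescence from an ERR reporter cell line treated 18 h at 37 C with DMSO-dissolved compounds, read 30 min after ONE-Glo addition at room temperature.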

[12] = qHTS RealTime-Glo MT Cell Viability Assay in HepG2 cells - 24 hour (AID 1224867); further: nearly all actives have a fitted effect of over 50% in size
How it was run: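 Luminescence read-out: viable HepG2 cells reduce a prosubstrate to a NanoLuc substrate, giving a signal proportional to live cell number. Reads taken at 0, 8, 16, 24, 32 and 40 h of compound exposure at 37 C.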

[13] = qHTS RealTime-Glo MT Cell Viability Assay in HEK293 cells - 32 hour (AID 1224868)
How it was run: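 Nonlytic real-time viability readout: viable cells convert prosubstrate to NanoLuc substrate, giving luminescence proportional to live cell number. HEK293, 600 cells/well, compound added after 5 h, continuous culture at 37 C.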

[14] = A CellTox Green Cytotoxicity Assay to monitor cytotoxicity in HEK293 cells - 0 hour (AID 1224869); further: nearly all actives have a fitted effect of over 50% in size
How it was run: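 Cytotoxicity was tracked continuously in HEK293 cells by a DNA-binding dye excluded from viable cells. Compounds were transferred in DMSO 5 h after seeding; fluorescence was recorded at intervals up to 40 h.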

[15] = qHTS RealTime-Glo MT Cell Viability Assay in HepG2 cells - 40 hour (AID 1224870); further: nearly all actives have a fitted effect of over 50% in size
How it was run: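 HepG2 cells (600/well) mixed with RealTime-Glo MT reagent, settled 5 h at 37 C/5% CO2 before compound addition. Nonlytic NanoLuc luminescence from viable-cell prosubstrate reduction read repeatedly during 40 h treatment at 37 C.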

[16] = target: Nuclear receptor subfamily 1 group I member 3 (Homo sapiens) (UniProt Q14994); experiment: qHTS assay to identify small molecule agonists of the constitutive androstane receptor (CAR) signaling pathway (AID 1224839); further: nearly all actives have a fitted effect of over 15% in size; further: potency means the concentration at half of the fitted maximal effect;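 on activation: HepG2 cells stably carrying human CAR and a CYP2B6 luciferase reporter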
Chain of Nuclear receptor subfamily 1 group I member 3 (Homo sapiens) (Q14994 whole entry, looked up): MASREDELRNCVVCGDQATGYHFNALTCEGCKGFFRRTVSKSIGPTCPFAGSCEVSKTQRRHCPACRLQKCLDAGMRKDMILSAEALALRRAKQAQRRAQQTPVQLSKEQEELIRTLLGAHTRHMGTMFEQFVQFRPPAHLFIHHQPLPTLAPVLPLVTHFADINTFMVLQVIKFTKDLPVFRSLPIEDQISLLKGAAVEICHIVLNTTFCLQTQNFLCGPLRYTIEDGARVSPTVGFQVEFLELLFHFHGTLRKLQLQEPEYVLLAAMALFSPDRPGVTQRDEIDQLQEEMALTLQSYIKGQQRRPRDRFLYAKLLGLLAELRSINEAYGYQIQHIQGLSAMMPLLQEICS
How it was run: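 Stable hCAR/CYP2B6-2.2kb HepG2 line in DMEM with 10% FBS; compounds (15 concentrations) and 0.75 uM PK11195 final, 24 h at 37 C/5% CO2, then ONE-Glo luminescence after 30 min.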

[17] = qHTS assay to identify small molecule antagonists of the estrogen related receptor signaling pathway with the pleiotropic PPARgamma coactivator (PGC) from Tox21 10K library - cell viability counter screen (AID 1224840; active means well fitted cell-killing curve with a large enough effect in the repeat runs, not every such curve was filed as active; further: nearly all actives have a fitted effect of over 40% in size)
How it was run: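 Step one, plate 2,000 PGC/ERR cells per well; step two, incubate 6 h at 37 C/5% CO2; step three, pin-transfer compounds; step four, incubate 17.5 h; step five, add CellTiter-Fluor and read fluorescence after 30 min.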

[18] = target: Thyrotropin receptor (Homo sapiens) (UniProt P16473); experiment: qHTS assay to identify small molecule agonists of the thyroid stimulating hormone receptor (TSHR) signaling pathway (AID 1224843; calls by dose curve; further: nearly all actives have a fitted effect of over 45% in size)
Chain of Thyrotropin receptor (Homo sapiens) (P16473 whole entry, looked up): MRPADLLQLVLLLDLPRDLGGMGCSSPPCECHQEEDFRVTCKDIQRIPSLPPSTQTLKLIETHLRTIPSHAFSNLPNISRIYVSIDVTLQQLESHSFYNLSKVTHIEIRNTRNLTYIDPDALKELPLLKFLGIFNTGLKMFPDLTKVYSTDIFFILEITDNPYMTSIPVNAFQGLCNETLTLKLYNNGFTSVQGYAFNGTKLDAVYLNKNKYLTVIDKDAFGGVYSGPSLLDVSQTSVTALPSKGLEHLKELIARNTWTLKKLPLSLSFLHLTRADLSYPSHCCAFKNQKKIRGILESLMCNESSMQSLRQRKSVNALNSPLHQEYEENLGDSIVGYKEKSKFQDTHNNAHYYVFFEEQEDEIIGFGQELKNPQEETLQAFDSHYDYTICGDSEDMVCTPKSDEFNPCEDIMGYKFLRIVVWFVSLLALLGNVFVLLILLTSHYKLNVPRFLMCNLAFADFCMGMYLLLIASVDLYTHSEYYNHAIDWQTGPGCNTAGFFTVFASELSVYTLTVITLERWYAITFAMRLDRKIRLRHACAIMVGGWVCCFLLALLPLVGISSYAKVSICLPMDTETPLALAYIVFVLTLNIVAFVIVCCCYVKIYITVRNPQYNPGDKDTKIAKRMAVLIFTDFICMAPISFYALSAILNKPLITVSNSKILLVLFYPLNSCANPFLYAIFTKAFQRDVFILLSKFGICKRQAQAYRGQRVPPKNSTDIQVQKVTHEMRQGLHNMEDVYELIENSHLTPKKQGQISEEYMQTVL
How it was run: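 Steps: seed 800 TSHR-HEK293 cells per well; add test compound and hold 30 min at ambient temperature; dispense cAMP-d2 then anti-cAMP cryptate; incubate 1 h at ambient; measure fluorescence intensity.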

[19] = qHTS assay to identify small molecule antagonists of the constitutive androstane receptor (CAR) signaling pathway - cell viability counter screen (AID 1224837); further: nearly all actives have a fitted effect of over 45% in size
How it was run: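 Multiplexed cytotoxicity read-out for the CAR antagonist screen: double-stable HepG2-CYP2B6-hCAR cells co-treated with 50 nM CITCO (final) and compound over 15 concentrations, incubated 23 hr, then assessed by CellTiter-Fluor fluorescence.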

[20] = target: Nuclear receptor subfamily 1 group I member 3 (Homo sapiens) (UniProt Q14994); experiment: qHTS assay to identify small molecule antagonists of the constitutive androstane receptor (CAR) signaling pathway (AID 1224838); further: nearly all actives have a fitted effect of over 40% in size; further: potency means the concentration at half of the fitted maximal effect
How it was run: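 Compounds were titrated across 15 concentrations onto HepG2 cells double-stably expressing hCAR and a CYP2B6-2.2kb reporter, together with 50 nM CITCO (final). After 24 h at 37 C, luciferase activity was measured by luminescence.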

| SMILES | Potency [1] | Potency [2] | outcome [3] | Potency [4] | Potency [5] | Potency [6] | outcome [7] | outcome [8] | Potency [9] | Potency [10] | activity change, positive = activation [11] | outcome [12] | Potency [13] | Potency [14] | Potency [15] | Potency [16] | outcome [17] | outcome [18] | outcome [19] | Potency [20] |
| --- | --- | --- | --- | --- | --- | --- | --- | --- | --- | --- | --- | --- | --- | --- | --- | --- | --- | --- | --- | --- |
| CN1[C@@H]2CC[C@H]1CC(NC(=O)n1c(=O)[nH]c3ccccc31)C2 (stereo partly specified) | inactive | inactive | inactive | inactive | inactive | inactive | inactive | inactive | inactive | inactive | 7.7% [at 42.5 µM] | inactive | inactive | inactive | inactive | – | – | – | – | – |
| O=C(O)c1ccccc1S | inactive | inactive | inactive | – | – | inactive | inactive | – | inactive | – | – | inactive | inactive | inactive | inactive | inactive | inactive | inactive | – | – |
| COC(=O)c1ccc(C(=O)OC)c(C(=O)OC)c1 | inactive | – | inactive | inactive | inactive | inactive | inactive | inactive | inactive | inactive | -1.41% | inactive | inactive | inactive | inactive | inactive | inactive | inactive | inactive | inactive |
| Nc1ccc2cc(S(=O)(=O)O)ccc2c1 | inactive | – | inactive | – | – | inactive | – | – | inactive | – | – | inactive | inactive | inactive | inactive | inactive | inactive | inactive | inactive | inactive |
| COc1ccc(N=[N+]([O-])c2ccc(OC)cc2)cc1 | inactive | – | inactive | – | – | inactive | inactive | – | – | – | – | – | inactive | inactive | inactive | 0.762 µM (active) | inactive | inactive | inactive | inactive |
| O=C(O)/C=C/c1ccc(/C=C/C(=O)O)cc1 | inactive | – | inactive | – | – | inactive | inactive | inactive | inactive | – | – | inactive | inactive | inactive | inactive | inactive | inactive | – | inactive | inactive |
| COc1ccc2cc(C=O)ccc2c1 | inactive | – | inactive | inactive | inactive | inactive | inactive | inactive | inactive | inactive | 3.74% [at 42.5 µM] | inactive | inactive | inactive | inactive | inactive | inactive | inactive | inactive | inactive |
| C=C(C)C1CC=C(C)C(O)C1 (stereo unspecified) | inactive | inactive | inactive | inactive | inactive | inactive | – | – | inactive | inactive | 2.44% | – | inactive | inactive | inactive | inactive | inactive | inactive | – | – |
| O=S(=O)(c1cccc2cnccc12)N1CCCNCC1 | inactive | inactive | – | 23.7 µM (active) | inactive | – | inactive | – | inactive | – | -26.8% [at 42.5 µM] | inactive | inactive | inactive | inactive | inactive | inactive | inactive | – | 13.3 µM (active) |
| C=CCSCC1Nc2cc(Cl)c(S(N)(=O)=O)cc2S(=O)(=O)N1 (stereo unspecified) | inactive | inactive | inactive | – | – | inactive | – | inactive | inactive | – | – | inactive | inactive | inactive | inactive | inactive | inactive | inactive | – | – |
| CCC(C)OC(=O)N1CCCCC1CCO (stereo unspecified) | inactive | – | inactive | inactive | inactive | inactive | inactive | inactive | – | inactive | 2.44% | inactive | inactive | inactive | inactive | inactive | inactive | – | inactive | inactive |
| CCCCCN(CCCCC)C(=O)C(CCC(=O)O)NC(=O)c1ccc(Cl)c(Cl)c1 (stereo unspecified) | inactive | inactive | inactive | – | – | – | inactive | – | – | – | – | inactive | inactive | inactive | inactive | inactive | inactive | inactive | – | – |
| C=CCOc1nc(OCC=C)nc(OCC=C)n1 | inactive | inactive | inactive | – | – | inactive | – | inactive | inactive | – | – | inactive | inactive | inactive | inactive | – | – | inactive | – | – |
| Cc1onc(-c2ccccc2)c1-c1ccc(S(N)(=O)=O)cc1 | inactive | – | inactive | 23.7 µM (active) | inactive | inactive | – | inactive | inactive | 13.3 µM (active) | -32.6% [at 42.5 µM] | inactive | – | inactive | inactive | inactive | inactive | inactive | inactive | inactive |
| CO | inactive | – | inactive | inactive | inactive | inactive | inactive | inactive | inactive | inactive | -0.295% | inactive | inactive | inactive | – | inactive | inactive | inactive | inactive | inactive |
| CC1=CC(=O)CCC1 | inactive | – | inactive | – | – | inactive | inactive | – | inactive | – | – | inactive | inactive | inactive | inactive | inactive | inactive | inactive | inactive | inactive |
